Several values for one entry are separate records, joined by “and”; a condition that tells them apart may be missing. Equal entries are not always repeated. The whole screen tested about 5,500 compounds, of which about 2,000 (36%) were called active. Inconclusive results (about 18%) are left out. Rule as the data show it: active = normalized growth mostly below about 0.91 (no sharp cut-off); inconclusive = no clear call, values can overlap the other calls; inactive = mostly above about 0.92. This is one part of the list.
Assay: chemical genetic growth profiling, strain panel (AID 1159580);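 also: tested at 20 µM; growth read once vehicle control cultures reached saturation at 30 °C; 1 = growth at the plate median or of vehicle wells; lower values mean less growth of the strain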
Settings: S. cerevisiae deletion strains, growth OD

Measured: normalized growth

CCCNC(C)C(=O)Nc1ccccc1C (stereo not given)
inactive: locus YAL013W, strain DEP1, hits give low values 1.01 | locus YAL021C, strain ccr4, hits give low values 1.01 | locus YAL026C, strain drs2, hits give low values 1.01 | locus YAL030W, strain snc1, hits give low values 0.995 | locus YAL040C, strain CLN3, hits give low values 1.07 | locus YBL061C, strain skt5, hits give low values 1.01 | locus YBR009C, strain hhf1, hits give low values 1.01 | locus YBR021W, strain FUR4, hits give low values 1.01 | locus YBR023C, strain chs3, hits give low values 1 | locus YBR171W, strain sec66, hits give low values 1.01 | locus YBR229C, strain ROT2, hits give low values 1.01 | locus YBR231C, strain swc5, hits give low values 1.01 | locus YBR279W, strain paf1, hits give low values 1.01 | locus YCL011C, strain gbp2, hits give low values 0.999 | locus YCL016C, strain dcc1, hits give low values 1.01 | locus YCL029C, strain bik1, hits give low values 1 | locus YCL061C, strain MRC1 (second series), hits give low values 1.01 | locus YCL061C, strain MRC1, hits give low values 0.997 | locus YCL069W, strain vba3, hits give low values 1.01 | locus YCR088W, strain abp1, hits give low values 1.01 | locus YDL005C, strain med2, hits give low values 1 | locus YDL035C, strain GPR1, hits give low values 1.01 | locus YDL040C, strain nat1, hits give low values 1.01 | locus YDL074C, strain BRE1, hits give low values 1.02 | locus YDL101C, strain DUN1, hits give low values 1.02 | locus YDL134C, strain PPH21, hits give low values 1.01 | locus YDL185W, strain tfp1, hits give low values 0.997 | locus YDL192W, strain arf1, hits give low values 0.996 | locus YDR001C, strain nth1, hits give low values 1 | locus YDR069C, strain doa4, hits give low values 1.02 | locus YDR101C, strain arx1, hits give low values 1 | locus YDR137W, strain rgp1, hits give low values 1.03 | locus YDR150W, strain NUM1, hits give low values 1.01 | locus YDR159W, strain sac3, hits give low values 1 | locus YDR162C, strain NBP2, hits give low values 1.01 | locus YDR195W, strain ref2 1.01 | locus YDR297W, strain sur2, hits give low values 1 | locus YDR318W, strain mcm21, hits give low values 0.998 | locus YDR334W, strain swr1, hits give low values 0.998 | locus YDR335W, strain msn5, hits give low values 1.01 | locus YDR363W, strain ESC2, hits give low values 1.05 | locus YDR388W, hits give low values 0.99 | locus YDR392W, strain spt3, hits give low values 1.01 | locus YDR502C, strain sam2, hits give low values 0.991 | locus YEL003W, strain gim4, hits give low values 0.998 | locus YEL037C, strain rad23, hits give low values 0.994 | locus YEL061C, strain CIN8 (second series), hits give low values 1.01 | locus YEL061C, strain CIN8, hits give low values 1.01 | locus YER002W, strain NOP16, hits give low values 0.995 | locus YER015W, strain faa2, hits give low values 0.984 | locus YER016W, strain bim1, hits give low values 0.999 | locus YER110C, hits give low values 0.991 | locus YER111C, strain swi4, hits give low values 1 | locus YER155C, strain BEM2 (second series), hits give low values 1.01 | locus YER155C, strain BEM2, hits give low values 1.01 | locus YER167W, strain BCK2, hits give low values 1 | locus YFR010W, strain ubp6, hits give low values 0.992 | locus YGL078C, strain dbp3, hits give low values 0.987 | locus YGL086W, strain mad1, hits give low values 0.993 | locus YGL167C, strain pmr1, hits give low values 1.01 | locus YGL173C, strain kem1, hits give low values 1 | locus YGL227W, strain vid30, hits give low values 1 | locus YGL240W, strain doc1, hits give low values 1.01 | locus YGL248W, strain PDE1, hits give low values 1.02 | locus YGL253W, strain hxk2, hits give low values 1.01 | locus YGR078C, strain PAC10, hits give low values 1 | locus YGR135W, strain pre9, hits give low values 0.957 | locus YGR229C, strain SMI1, hits give low values 0.99 and 1.01 | locus YGR252W, strain gcn5, hits give low values 0.911 | locus YHR013C, strain ard1, hits give low values 1.01 | locus YHR027C, strain rpn1, hits give low values 1.01 | locus YHR030C, strain SLT2, hits give low values 1.01 and 1.04 | locus YHR079C, strain IRE1 (second series), hits give low values 1.01 | locus YHR079C, strain IRE1, hits give low values 1.06 | locus YHR094C, strain hxt1, hits give low values 0.982 | locus YHR129C, strain ARP1, hits give low values 1.01 | locus YHR142W, strain chs7, hits give low values 1 | locus YHR200W, strain rpn10, hits give low values 0.999 | locus YIL066C, strain RNR3, hits give low values 1.02 | locus YIL073C, strain SPO22, hits give low values 0.989 | locus YIL125W, strain kgd1, hits give low values 0.981 | locus YIR030C, strain dcg1, hits give low values 0.994 | locus YJL092W, strain hpr5, hits give low values 1 | locus YJL095W, strain BCK1 (second series), hits give low values 1.01 | locus YJL095W, strain BCK1, hits give low values 1.02 and 1.05 | locus YJL115W, strain asf1, hits give low values 1.01 | locus YJL129C, strain trk1, hits give low values 1.01 | locus YJL134W, strain LCB3, hits give low values 1.01 | locus YJL154C, strain vps35, hits give low values 1 | locus YJL164C, strain tpk1, hits give low values 0.958 | locus YJL166W, strain qcr8, hits give low values 0.999 | locus YJL168C, strain set2, hits give low values 0.991 | locus YJL187C, strain SWE1 (second series), hits give low values 1.02 | locus YJL187C, strain SWE1, hits give low values 0.999 | locus YJR043C, strain POL32, hits give low values 1

Source: PubChem BioAssay AID1159580 (chemical genetic matrix, 2015)
